Shown are actives, neighbours in structure and some others; about 1.2% of the full set was active somewhere.
GSH bead fluor – compound fluorescence on glutathione beads, profiling panel, artefact control, biophysical, 488/530 nm, flow cytometry; GSH beads flow cytometry, compound fluorescence 488/530 nm; active compounds read high; fluorescence (KMESF) at 10 µM; 0.25% of 190,000 active; in the data active means fluorescence above about 89;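 further: glutathione beads carrying GST-tagged Bcl family fusion proteins plus one bare bead set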
RGS16-Gao HTS – modulators of RGS16 binding to Galphao, primary screen, biochemical, human proteins, multiplexed bead flow cytometry. binding response (% of control), % at 10 µM. 0.38% of 220,000 active. bead-based flow cytometry RGS16-Galphao binding, fluorescence; actives lie on both sides. AID 1441, 2008;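 further: Galphao activated by GDP with aluminum fluoride before binding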
Target sequence (O15492 whole entry, looked up): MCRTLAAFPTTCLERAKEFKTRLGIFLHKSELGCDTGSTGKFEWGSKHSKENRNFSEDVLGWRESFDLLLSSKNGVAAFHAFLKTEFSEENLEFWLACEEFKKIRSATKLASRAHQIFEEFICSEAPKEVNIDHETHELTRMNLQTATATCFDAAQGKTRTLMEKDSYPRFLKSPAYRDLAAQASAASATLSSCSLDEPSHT
Target sequence (P09471 whole entry, looked up): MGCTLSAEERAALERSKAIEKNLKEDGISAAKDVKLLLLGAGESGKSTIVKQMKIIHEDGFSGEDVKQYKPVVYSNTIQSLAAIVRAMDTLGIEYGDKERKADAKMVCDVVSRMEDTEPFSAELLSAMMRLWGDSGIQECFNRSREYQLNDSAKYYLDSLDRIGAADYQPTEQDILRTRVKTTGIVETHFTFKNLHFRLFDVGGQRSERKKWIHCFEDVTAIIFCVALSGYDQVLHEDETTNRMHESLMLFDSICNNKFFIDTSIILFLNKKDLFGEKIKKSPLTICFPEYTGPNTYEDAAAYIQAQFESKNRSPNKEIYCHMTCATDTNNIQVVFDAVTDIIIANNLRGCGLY
Avidin fluor – green autofluorescence of compounds with avidin beads – biophysical, 488/530 nm, flow cytometry, artefact control, profiling panel; compound fluorescence 488/530 nm; active compounds read high; fluorescence (KMESF) at 10 µM; 0.38% of 220,000 active; AID 1775, 2009; in the data active means fluorescence above about 47
RGS4-Gao reg – modulators of RGS4 binding to Galphao, primary screen, biochemical, multiplexed bead flow cytometry; Guanine nucleotide-binding protein G(o) subunit alpha (Homo sapiens), P09471; actives lie on both sides; 0.33% of 220,000 active; binding response (% of control), % at 10 µM; in the data active means binding response below about 49% or above about 150%; inactive means in between;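 further: fluorescent Galphao activated with aluminum fluoride binding bead-coupled RGS4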
RGS7-Gao – RGS7-Galphao binding modulators, primary screen, biochemical, multiplexed bead flow cytometry. binding response (% of control), % at 10 µM. actives lie on both sides. Guanine nucleotide-binding protein G(o) subunit alpha (Homo sapiens), P09471. 0.35% of 220,000 active; in the data active means binding response below about 49% or above about 150%; inconclusive means no clear call, values can overlap the other calls; inactive means in between;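 further: fluorescent Galphao held in activated GDP-AlF4 state binding bead-coupled RGS7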
RGS8-Gao – RGS8-Galphao binding modulators, primary screen, biochemical, multiplexed bead flow cytometry. actives lie on both sides. response (percent of control binding), % at 10 µM. 0.34% of 220,000 active. AID 1423, 2008; in the data active means response below about 60% or above about 140%; inactive means in between;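 further: Galphao activated as the GDP aluminium fluoride complex binding bead-coupled RGS8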
RGS4-Gao HTS – modulators of RGS–Galpha-o binding, primary screen, biochemical, multiplexed beads, flow cytometry, RGS4/7/8/16/19. shares compounds with RGS16-Gao HTS. multiplexed bead flow cytometry. RGS4–Galpha-o binding response, % at 10 µM. 99% of 1,600 active. AID 1504, 2009;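 further: fluorescently labeled Galpha-o bound to GDP with aluminium fluoride binding biotinylated RGS beads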
Biotin-avidin – disruption of biotin probe capture by avidin, counter-screen for RGS protein interaction modulators, biochemical, flow cytometry, bead-based; shares compounds with RGS16-Gao HTS; streptavidin beads, fluorescein-biotin binding; inhibition, % at 10 µM; 1,700 tested, under 10 active;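 active means inhibition above 50%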;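 further: median green fluorescence of gated singlet beads compared with DMSO control wells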
RGS8-Gao confirm – RGS8-Galphao binding modulators, confirmation, biochemical, multiplexed bead flow cytometry, single concentration | shares compounds with RGS16-Gao HTS | bead-based flow cytometry RGS8-Galphao binding, fluorescence; actives lie on both sides | binding response (% of control), % at 10 µM | 3% of 1,700 active; in the data active means binding response below about 72% or above about 130%; inactive means in between;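 further: Galphao activated as GDP AlF4 complex before binding bead RGS8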
RGS7-Gao single – RGS7-Galphao binding modulators, confirmation, biochemical, multiplexed bead flow cytometry, single concentration; shares compounds with RGS16-Gao HTS; bead-based flow cytometry RGS7-Galphao binding; actives lie on both sides; response (percent of control binding), % at 10 µM; 7.8% of 1,700 active; AID 1837, 2009; in the data active means response below about 75% or above about 130%; inactive means in between;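 further: fluorescent Galphao activated with GDP and aluminum fluoride binding bead-coupled RGS7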
RGS16-Gao conf – modulators of RGS16-Galphao protein binding, confirmation, biochemical, single concentration, multiplexed bead flow cytometry; shares compounds with RGS16-Gao HTS; bead-based flow cytometry; actives lie on both sides; response (% of control binding), % at 10 µM; 4% of 1,700 active; AID 1838, 2009; in the data active means response below about 74% or above about 130%; inactive means in between;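 further: Galphao activated as the GDP aluminium fluoride complex binding bead-coupled RGS16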
RGS4-Gao single – modulators of RGS4-Galphao protein binding, confirmation, biochemical, single concentration, multiplexed bead flow cytometry. shares compounds with RGS16-Gao HTS. actives lie on both sides. binding response (% of control), % at 10 µM. 4% of 1,700 active. AID 1840, 2009; in the data active means binding response below about 74% or above about 130%; inactive means in between
RGS19-Gao conf – regulators of RGS19-Galphao binding, confirmation, biochemical, single point, multiplexed bead flow cytometry. bead-based flow cytometry RGS19-Galphao binding; actives lie on both sides. 5% of 1,700 active. response (percent of control binding), % at 10 µM. shares compounds with RGS16-Gao HTS; in the data active means response below about 50% or above about 160%; inactive means in between
Of the large screens only hits and unclear results are named; the others gave an inactive call (follow-up assays come after a bar, where shown); [ ] = another dose, or the depositor's remark. Unless noted, how the calls were made is not given here.

CCCCN(Cc1cc2cc(OC)ccc2[nH]c1=O)C(=O)c1ccco1	none
COc1ccc(-c2nnc(SCc3nc4ccccc4c(=O)[nH]3)o2)cc1	RGS7-Gao inconclusive (no result: GSH bead fluor)
COc1ccc(/C=C(/CC(=O)Nc2ccccc2)c2nc3ccccc3s2)cc1	RGS16-Gao HTS 18 | RGS4-Gao HTS 76 | Biotin-avidin inactive | RGS8-Gao confirm inactive | RGS7-Gao single inactive | RGS16-Gao conf inactive | RGS4-Gao single inactive | RGS19-Gao conf inactive
O=C1S/C(=C/c2ccc(N3CCOCC3)o2)C(=O)N1Cc1ccc(F)cc1	none
O=C(NCCC1=CCCCC1)C1CCN(C(=O)Cc2ccccc2)CC1	none
Cc1noc(C)c1CSc1nnc2sc3ccccc3n12	none
CCc1cc(C=NC2CCCCC2)c(O)s1	RGS16-Gao HTS -39, RGS4-Gao reg -60, RGS7-Gao -28, RGS8-Gao -0.4 | Biotin-avidin inactive | RGS8-Gao confirm inactive | RGS7-Gao single inactive | RGS16-Gao conf inactive | RGS4-Gao single inactive | RGS19-Gao conf inactive
N#Cc1nc(COc2ccc(Br)cc2)oc1NCCN1CCOCC1	RGS8-Gao 143.3[activator] | RGS4-Gao HTS 140.1 | Biotin-avidin inactive | RGS8-Gao confirm inactive | RGS7-Gao single inactive | RGS16-Gao conf inactive | RGS4-Gao single inactive | RGS19-Gao conf inactive
O=C(c1cccc(F)c1)N1CCC(N2CCCCCC2)CC1	none
CC(=O)OC1C(N2CCCCC2)c2c(ccc(/C=C/C(=O)N3CCCCC3)c2O)OC1(C)C (stereo unspecified)	none
O=C(c1ccco1)N1CCN(c2ccc([N+](=O)[O-])c(N3CCOCC3)c2)CC1	RGS4-Gao reg 43, RGS7-Gao 31, RGS8-Gao 51 | Biotin-avidin inactive | RGS8-Gao confirm inactive | RGS7-Gao single 61 | RGS16-Gao conf inactive | RGS4-Gao single inactive | RGS19-Gao conf inactive

High-throughput results from PubChem BioAssay.
